A number with no mark means an inactive call. Activity calls are given as the source filed them. Calls follow the shape of the dose curve; as a rule, active = well fitted curve in the direction sought with a large enough effect in the repeat runs; inconclusive = weak or mixed curves; inactive = flat fitted curve, though single readings scatter.
% is scaled to controls: 0 for no effect and ±100 for the full control effect.

The nature of this assay: qHTS assay to test for compound auto fluorescence at 460 nm (blue) in HepG2 cell free culture (AID 720685). The note with it: Cell-free culture medium, blue autofluorescence 405/460 nm; series mostly up to 91.3 µM; fluorescence, % of fluorescent control: at the top concentration. From the text: U.S. Tox21 Program National Center for Advancing Translational Sciences [NCATS] NIH Chemical Genomics Center [NCGC] U.S. Environmental Protection Agency [EPA] National Institutes of Environmental Health Sciences [NIEHS] National Toxicology Program [NTP] U.S. Food and Drug Administration [FDA] Tox21 Assay Overview: Compound auto fluorescence often interferes with screening of the compound library against various biological targets and signaling pathways. Some of these compounds may have fluorophoric properties. Such properties may interfere with the assay outputs resulting in false positives and/or negatives. To decrease such complications and ensure the compound activities are relevant in terms of biological response, the Tox21 10K compound library was screened for auto fluorescence. From the fluorophores used as reporter signals in our screening assays, the auto fluorescence equivalencies of compounds against three fluorophores have been evaluated: Triamterene, Fluorescein and Rose Bengal sodium for blue, green and red fluorescence, respectively. The fluorescence intensities were measured using Excitation/Emission wavelengths at 405/460nm, 485/535nm and 540/590nm for blue, green and red labels, respectively. This assay includes the blue fluorescence data.
Tox21 Assay Protocol Summary: 5 uL of culture medium (MEM containing 10% FBS) per well was dispensed into black wall/clear bottom 1536-well plates using a Multidrop Combi Dispenser (ThermoFisher Scientific, Waltham, MA). After 23 nL compound or DMSO vehicle was transferred into assay plate by a pintool work station (Kalypsys, San Diego, CA), fluorescence intensities in the assay plates were measured by an Envision (PerkinElmer, Shelton, CT) plate reader using three labels for measuring blue, green and red fluorescence at […] 460, 535 and 590nm respectively.
(In general: Quantitative high-throughput screening tests each substance at several concentrations.)
As to `CCCC(=O)Nc1ccc(OCC(O)CNC(C)C)c(C(C)=O)c1` (stereo not given), the fluorescence, % of fluorescent control was -0.0068% [at 18.6 µM].

Take `CC(C)(C)NC[C@H](O)COc1cccc2c1CCCC2=O`: the fluorescence, % of fluorescent control is -0.0088% [at 18.6 µM].

As for `CC(S)C(C)S` (stereo not given), the “fluorescence, % of fluorescent control” value is -0.0345% [at 95.7 µM].

`CC(C)NCC(O)c1ccc2ccccc2c1` (stereo not given): the “fluorescence, % of fluorescent control” value was 0.0457% [at 46 µM].

As to `OCC(O)CN1CCN(c2ccccc2)CC1` (stereo not given), the “fluorescence, % of fluorescent control” value was 0.0336% [at 46 µM].

Consider `C=CCSSCCC`, for which the “fluorescence, % of fluorescent control” value is -0.0591%.

`CC(=O)O[C@@H]1CC2CCC1(C)C2(C)C` (stereo not given in full): the call was inactive.

`CC(C)[C@H]1CC[C@H](C)C[C@@H]1O`: the “fluorescence, % of fluorescent control” value was 0.014% [at 95.7 µM].

Take `CCCCOC(=O)C(C)O` (stereo not given): the “fluorescence, % of fluorescent control” value is -0.007%.

For the molecule `OCCN1CCOCC1`, the “fluorescence, % of fluorescent control” value is 0.076%.

`Cc1c(NC(=O)c2cccnc2)c(=O)n(-c2ccccc2)n1C`: the fluorescence, % of fluorescent control is -0.005% [at 18.6 µM].

Consider `Nc1nnnn1-c1ccccc1`, for which the “fluorescence, % of fluorescent control” value is 0.0627% [at 46 µM].

As to `CCCCCC/C=C/C(=O)OC`, the “fluorescence, % of fluorescent control” value was -0.0165%.

For `CO/N=C(/C(=O)N[C@@H]1C(=O)N2C(C(=O)[O-])=C(C[n+]3ccn4ncccc43)CS[C@H]12)c1nsc(N)n1`, the result was inactive.

Consider `COC(=O)c1cc(Cl)cc(Cl)c1`, for which the “fluorescence, % of fluorescent control” value was -0.0923%.

Take `CCC(=O)c1c(O)cc(O)cc1O`: the “fluorescence, % of fluorescent control” value is -0.196% [at 46 µM].

As for `CCCCOC(=O)[C@H](C)O`, the “fluorescence, % of fluorescent control” value was -0.0122%.

On to `CCCCCCCCCCCCCBr`, for which the “fluorescence, % of fluorescent control” value is 0.0272%.

Take `O=C(CN1CCNCC1)NC1CCCCC1`: the “fluorescence, % of fluorescent control” value was 0.0077% [at 46 µM].

Turning to `CN(C)CCOC(=O)C(c1ccccc1)C1(O)CCCC1` (stereo not given), the “fluorescence, % of fluorescent control” value was -0.0956% [at 46 µM].

In the case of `O=Cc1cc2ccccc2o1`, the “fluorescence, % of fluorescent control” value is -0.0082%.

Take `CCCCCCCCCCOC(C)=O`: the “fluorescence, % of fluorescent control” value is 0.021%.

Take `CN(C)CCCO[C@@H]1[C@H]2OC(C)(C)O[C@H]2O[C@@H]1C(O)CO` (stereo not given in full): the “fluorescence, % of fluorescent control” value is 0.0212% [at 46 µM].

For the molecule `CC(C)OC(=O)CCC(=O)OC(C)C`, the “fluorescence, % of fluorescent control” value was -0.183%.

For the molecule `CCCCCCC1(C)CCC(=O)O1` (stereo not given), the “fluorescence, % of fluorescent control” value is -0.047%.

In the case of `CC(C)CCOC(=O)c1ccccc1`, the “fluorescence, % of fluorescent control” value is 0.0012%.

For the molecule `CCOc1cccc(N)c1`, the “fluorescence, % of fluorescent control” value was -0.122%.

On to `CCOCCOCC`, for which the “fluorescence, % of fluorescent control” value is -0.0109% [at 95.7 µM].

On to `CN1C[C@@H]2C[C@H]1CN2c1cc2c(cc1F)c(=O)c(C(=O)O)cn2C1CC1`, for which the “fluorescence, % of fluorescent control” value is 0.29% [at 46 µM].

As for `CC(=O)O[C@H]1C[C@@H]2CC[C@@]1(C)C2(C)C`, the “fluorescence, % of fluorescent control” value is 0.0192%.

Regarding `Cc1ccc(C)c([N+](=O)[O-])c1`, the “fluorescence, % of fluorescent control” value was 0.0376%.

On to `Cc1c(C(=O)c2c[nH]n(C)c2=O)ccc(S(C)(=O)=O)c1C1=NOCC1`, for which the “fluorescence, % of fluorescent control” value is 0.035% [at 46 µM].

On to `CO[C@@]1(NC(=O)Cc2cccs2)C(=O)N2C(C(=O)O)=C(COC(N)=O)CS[C@@H]21`, for which the molecule was classed as inactive.

As to `c1ccc(-c2nn[nH]n2)cc1`, the “fluorescence, % of fluorescent control” value was -0.0103%.

As to `NCC1(Cc2noc(=O)[nH]2)CCCCC1`, the “fluorescence, % of fluorescent control” value is 0.01%.

Take `CC1CC(=O)CC(C)(C)C1` (stereo not given): the “fluorescence, % of fluorescent control” value is -0.0007%.

Regarding `CCCC(=O)OC/C=C(\C)CCC=C(C)C`, the “fluorescence, % of fluorescent control” value was -0.0053%.

With `CCCCC1CCC(O)CC1` (stereo not given), the “fluorescence, % of fluorescent control” value is 0.0237%.

`C/C=C(\C)C(C)=O`: the “fluorescence, % of fluorescent control” value is -0.0065%.

Turning to `CC(=O)CC(=O)Nc1ccc(C)cc1C`, the “fluorescence, % of fluorescent control” value is -0.0118%.

Values taken from PubChem BioAssay (Tox21).
